7 compounds from PubChem BioAssay (Tox21) can be followed below.

Experiment [1] in a line: qHTS assay to identify small molecule antagonists of the vitamin D receptor (VDR) signaling pathway - cell viability counter screen (AID 743225). Further: on the % scale 0 is the no-effect control and ±100 the full control effect; nearly all actives have a fitted effect of over 50% in size. The method, boiled down: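 Cytotoxicity toward the VDR-bla HEK 293T line was scored by ATP-based CellTiter-Glo luminescence, read in the wells already used for the beta-lactamase readout after 16 h compound treatment under 3 nM 1-alpha,25-dihydroxyvitamin D3 stimulation.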
For orientation: In qHTS, concentration-response curves come from the screen itself.

A short description of experiment [2]: qHTS assay to identify small molecule agonists of the NFkB signaling pathway (AID 1159509; active means well fitted curve in the direction sought with a large enough effect in the signal ratio in the repeat runs, not every such curve was filed as active; the % refers to the signal ratio; further: series mostly up to about 61 µM; on the % scale 0 is the no-effect control and ±100 the full control effect). An outline of the steps:
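Beta-lactamase reporter assay run in quantitative high-throughput format on an NF-kB-responsive ME-180 line, with 5 hr compound treatment and a FRET-based blue/green fluorescence readout.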

A short description of experiment [3]: qHTS assay to identify small molecule agonists of the NFkB signaling pathway - cell viability counter screen (AID 1159515; calls by dose curve; further: series mostly up to about 61 µM; on the % scale 0 is the no-effect control and ±100 the full control effect; nearly all actives have a fitted effect of over 55% in size). The method, boiled down: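 Tox21 library compounds were tested for cytotoxicity against NFkB-bla ME-180 cells during a 5 hr exposure at 37 C. CellTiter-Glo luminescence served as the viability read-out.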
Experiment [4] can be described thus: qHTS assay to identify small molecule agonists of the endoplasmic reticulum stress response signaling pathway (AID 1159516; active means well fitted activation curve with a large enough effect in the signal ratio in the repeat runs, not every such curve was filed as active; the % refers to the signal ratio; further: on the % scale 0 is the no-effect control and ±100 the full control effect). An outline of the steps:
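Fluorescence at 460 and 530 nm (405 nm excitation) reports beta-lactamase from an ER stress response element in HeLa cells treated 5 hr at 37 C.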

Experiment [5] is described as follows: qHTS assay to identify small molecule agonists of the endoplasmic reticulum stress response signaling pathway - cell viability counter screen (AID 1159517; calls by dose curve; further: series mostly up to about 61 µM; on the % scale 0 is the no-effect control and ±100 the full control effect; nearly all actives have a fitted effect of over 50% in size). The method, boiled down:
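Steps: seed 1,500 ESRE-bla HeLa cells per well; incubate overnight at 37 C, 5% CO2; add compounds in DMSO for 5 hr; run FRET substrate 2 hr RT; add CellTiter-Glo, wait 30 min, read luminescence.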

Experiment [6] in a line: qHTS assay to identify small molecule antagonists of the retinoid-related orphan receptor gamma (ROR-gamma) signaling pathway - cell viability counter screen (AID 1159520). Further: on the % scale 0 is the no-effect control and ±100 the full control effect; nearly all actives have a fitted effect of over 50% in size. An outline of the steps: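 Tet-on ROR gamma CHO cells were given compounds for 2 hr, then doxycycline hyclate at 1 uM final, and incubated 16 hr at 37 C. Viability was measured as ATP content by CellTiter-Glo luminescence.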

In experiment [7] the target is Nuclear receptor ROR-gamma (Homo sapiens) (UniProt P51449). Description: qHTS assay to identify small molecule antagonists of the retinoid-related orphan receptor gamma (ROR-gamma) signaling pathway (AID 1159521;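 further: CHO cells with doxycycline inducible ROR-gamma driving an RORE luciferase reporter; top concentration of the series differs between compounds; on the % scale 0 is the no-effect control and ±100 the full control effect; nearly all actives have a fitted effect of over 50% in size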). An outline of the steps: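 Readout: ONE-Glo luciferase luminescence, 30 min at room temperature. System: Tet-on RORγ CHO, RORE-LUC. Sequence: compound 2 h, doxycycline 1 uM final, 16 h at 37 C.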

Experiment [8] is described as follows: qHTS assay to identify small molecule agonists of the AP-1 signaling pathway - cell viability counter screen (AID 1159525; calls by dose curve; further: nearly all actives have a fitted effect of over 55% in size). The method, boiled down:
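Same-well cytotoxicity counter screen of the Tox21 10K library in ME-180 cells. The readout is ATP-dependent luminescence after 5 h compound treatment. Data are normalised to DMSO and tetra n-octyl ammonium bromide controls.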

Experiment [9] is described as follows: qHTS assay to identify small molecule agonists of the AP-1 signaling pathway (AID 1159526; calls by dose curve; further: on the % scale 0 is the no-effect control and ±100 the full control effect).
The target of experiment [10] is Retinoic acid receptor RXR-alpha (Homo sapiens) (UniProt P19793). Description: qHTS assay to identify small molecule agonists of the RXR signaling pathway (AID 1159527; calls by dose curve; further: on the % scale 0 is the no-effect control and ±100 the full control effect; nearly all actives have a fitted effect of over 35% in size). The method, boiled down:
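Reporter activation is measured as beta-lactamase activity via FRET substrate cleavage (emission 460/530 nm) in HEK 293T cells expressing an RXR-alpha-driven bla construct, following 16 hr compound exposure at 37 C.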

Experiment [11] is described as follows: qHTS assay to identify small molecule agonists of the RXR signaling pathway - cell viability counter screen (AID 1159529). An outline of the steps: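 Tox21 10K compounds were tested for cytotoxicity against GeneBLAzer RXR-alpha HEK 293T cells grown in 2% charcoal-stripped FBS. Exposure lasted 16 hr at 37 C, 5% CO2; viability read by CellTiter-Glo luminescence.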

The nature of experiment [12]: qHTS assay to identify small molecule antagonists of the retinoid acid receptor (RAR) signaling pathway - cell viability counter screen (AID 1159551). Further: on the % scale 0 is the no-effect control and ±100 the full control effect; nearly all actives have a fitted effect of over 35% in size. An outline of the steps:
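In this counter screen, the RARE-luciferase line C3RL4 was exposed for 6 h at 37 C and 5% CO2 to compounds with retinol at 1 uM final. Cellular ATP, read by luminescence, served as the viability measure.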

Experiment [13] can be described thus: qHTS assay to identify small molecule antagonists of the retinoic acid receptor (RAR) signaling pathway (AID 1159552). An outline of the steps: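 Overnight-plated C3RL4 reporter cells get compound, then retinol to 1 uM final; plates sit 6 hr at 37 C, 5% CO2. A luciferase reagent is added and light output recorded after 30 min at room temperature.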
Experiment [14] in a line: qHTS assay to identify small molecule agonists of the retinoic acid receptor (RAR) signaling pathway (AID 1159553). Further: on the % scale 0 is the no-effect control and ±100 the full control effect. An outline of the steps:
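In this cell-based screen, 1,000 C3RL4 cells per well were cultured overnight, dosed with test chemicals in DMSO for 6 hr, and assessed for RARE luciferase luminescence.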

Experiment [15] is described as follows: qHTS assay to identify small molecule antagonists of the estrogen related receptor (ERR) signaling pathway from Tox21 library - cell viability counter screen (AID 1224834). Further: on the % scale 0 is the no-effect control and ±100 the full control effect; nearly all actives have a fitted effect of over 30% in size. An outline of the steps:
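Counter screen run in ERR cells (2,000 cells/well): cells pre-incubated 6 h, then treated with compounds for 17.5 h at 37 C. Fluorescence was read 30 min after CellTiter-Fluor addition.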

The target in experiment [16] is Luciferin 4-monooxygenase (Photinus pyralis) (UniProt P08659). Description: qHTS assay to identify small molecule inhibitors of firefly luciferase (AID 1224835). Further: series mostly up to about 120 µM; on the % scale 0 is the no-effect control and ±100 the full control effect; nearly all actives have a fitted effect of over 25% in size. The method, boiled down:
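Biochemical qHTS: compounds run as interplate titrations against purified firefly enzyme, with D-luciferin and ATP each at its KM concentration. Light output recorded by CCD imaging.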

Experiment [17] can be described thus: qHTS assay to identify small molecule agonists of the constitutive androstane receptor (CAR) signaling pathway - cell viability counter screen (AID 1224836). Further: series mostly up to about 92 µM; on the % scale 0 is the no-effect control and ±100 the full control effect; nearly all actives have a fitted effect of over 45% in size. The method, boiled down: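 Fluorescence from CellTiter-Fluor indicates live cells after 23 h exposure. The human hepatoma line expresses hCAR and a CYP2B6-2.2kb reporter. Incubation medium contains 0.75 uM PK11195 (final).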

Experiment [18] can be described thus: qHTS assay to identify small molecule antagonists of the constitutive androstane receptor (CAR) signaling pathway - cell viability counter screen (AID 1224837). Further: series mostly up to about 92 µM; on the % scale 0 is the no-effect control and ±100 the full control effect; nearly all actives have a fitted effect of over 45% in size. An outline of the steps:
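CITCO at 50 nM final was added alongside compounds (15 concentrations) to double-stable hCAR/CYP2B6-2.2kb HepG2 cells. Following 23 hr at 37 C, cell viability was quantified by CellTiter-Fluor fluorescence intensity.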

Experiment [19] concerns the target Nuclear receptor subfamily 1 group I member 3 (Homo sapiens) (UniProt Q14994). Description: qHTS assay to identify small molecule antagonists of the constitutive androstane receptor (CAR) signaling pathway (AID 1224838). Further: nearly all actives have a fitted effect of over 40% in size. Further: potency means the concentration at half of the fitted maximal effect. The method, boiled down: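 Inhibition of CITCO-driven (50 nM final) CYP2B6 reporter expression is measured in HepG2 cells stably carrying hCAR. Fifteen compound concentrations are applied for 24 h at 37 C, followed by luciferase luminescence.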

Experiment [20] shares this target. Description: qHTS assay to identify small molecule agonists of the constitutive androstane receptor (CAR) signaling pathway (AID 1224839). Further: nearly all actives have a fitted effect of over 15% in size. Further: potency means the concentration at half of the fitted maximal effect. An outline of the steps:
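Stable hCAR/CYP2B6-2.2kb HepG2 line in DMEM with 10% FBS; compounds (15 concentrations) and 0.75 uM PK11195 final, 24 h at 37 C/5% CO2, then ONE-Glo luminescence after 30 min.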

Molecules are shown by their SMILES. Records with an inconclusive call do not appear. A number with no mark means an inactive call. Calls of active or inactive are those of the source. Unless noted, the call rests on the fitted dose curve; in most records, active means well fitted curve in the direction sought with a large enough effect in the repeat runs; inconclusive means weak or mixed curves; inactive means no such curve, though single readings can be large; an effect the other way counts as inactive or inconclusive.

Chain of Retinoic acid receptor RXR-alpha (Homo sapiens) (P19793 whole entry, looked up): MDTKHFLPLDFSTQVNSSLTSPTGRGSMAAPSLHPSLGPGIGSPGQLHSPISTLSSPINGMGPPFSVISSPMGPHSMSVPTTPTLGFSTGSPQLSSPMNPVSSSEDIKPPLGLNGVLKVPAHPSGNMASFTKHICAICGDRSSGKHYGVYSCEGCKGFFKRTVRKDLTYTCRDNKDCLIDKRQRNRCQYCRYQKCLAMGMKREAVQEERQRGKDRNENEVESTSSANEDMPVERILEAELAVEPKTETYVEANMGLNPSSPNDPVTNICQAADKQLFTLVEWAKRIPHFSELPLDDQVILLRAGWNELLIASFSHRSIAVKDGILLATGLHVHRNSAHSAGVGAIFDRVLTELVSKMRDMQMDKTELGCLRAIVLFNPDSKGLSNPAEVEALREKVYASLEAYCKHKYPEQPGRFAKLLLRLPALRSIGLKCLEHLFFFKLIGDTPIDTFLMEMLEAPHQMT
Chain of Luciferin 4-monooxygenase (Photinus pyralis) (P08659 whole entry, looked up): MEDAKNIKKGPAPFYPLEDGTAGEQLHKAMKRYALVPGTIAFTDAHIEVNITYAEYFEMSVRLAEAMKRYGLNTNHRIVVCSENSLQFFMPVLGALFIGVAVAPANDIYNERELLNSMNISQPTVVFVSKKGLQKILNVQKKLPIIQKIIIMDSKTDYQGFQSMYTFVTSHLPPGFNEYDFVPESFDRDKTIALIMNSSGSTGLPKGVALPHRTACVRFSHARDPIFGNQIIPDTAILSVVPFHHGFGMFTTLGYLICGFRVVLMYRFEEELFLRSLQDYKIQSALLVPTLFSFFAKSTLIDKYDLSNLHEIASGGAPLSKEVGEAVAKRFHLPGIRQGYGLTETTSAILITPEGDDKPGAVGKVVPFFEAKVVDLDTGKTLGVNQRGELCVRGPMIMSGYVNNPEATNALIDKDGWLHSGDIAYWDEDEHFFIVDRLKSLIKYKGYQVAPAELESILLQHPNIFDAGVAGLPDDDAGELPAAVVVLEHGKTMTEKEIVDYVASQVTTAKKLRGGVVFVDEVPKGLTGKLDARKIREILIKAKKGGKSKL
Chain of Nuclear receptor subfamily 1 group I member 3 (Homo sapiens) (Q14994 whole entry, looked up): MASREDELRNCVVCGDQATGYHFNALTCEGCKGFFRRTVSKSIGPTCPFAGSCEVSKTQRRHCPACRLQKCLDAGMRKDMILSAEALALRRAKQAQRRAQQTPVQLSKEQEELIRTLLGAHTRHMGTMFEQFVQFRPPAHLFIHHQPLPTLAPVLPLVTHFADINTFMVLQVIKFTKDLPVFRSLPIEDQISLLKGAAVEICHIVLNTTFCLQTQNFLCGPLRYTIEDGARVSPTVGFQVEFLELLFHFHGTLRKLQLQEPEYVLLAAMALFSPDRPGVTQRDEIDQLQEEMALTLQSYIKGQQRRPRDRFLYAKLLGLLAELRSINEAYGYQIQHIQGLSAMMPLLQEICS

Consider `CCC(=O)Oc1ccc2c(c1)CC[C@@H]1[C@@H]2CC[C@@]2(C)[C@H]1C[C@@H](OC(=O)CC)[C@@H]2OC(=O)CC`, for which the outcome in [1], in experiment [2], in experiment [3], in experiment [4], in [5] and in [6] was inactive. Also, the call in experiment [7], in experiment [8], in experiment [9], in experiment [11], in [12] and in [13] was inactive. In addition, the outcome in [15], in experiment [17] and in [18] was inactive. Further, the Potency entry in [10], in experiment [14], in experiment [16], in experiment [19] and in experiment [20] was “inactive” each time.

In the case of `COc1c2occc2c(OC)c2c(=O)cc(C)oc12`, the call in experiment [1], in experiment [2], in experiment [3], in experiment [4], in experiment [5] and in experiment [6] was inactive. Moreover, the compound was called inactive in experiment [7], in experiment [8], in experiment [9], in experiment [11], in experiment [12] and in [13]. Besides, the compound was called inactive in experiment [15], in experiment [17] and in experiment [18]. In addition, the Potency result in experiment [10], in [14], in experiment [16] and in experiment [19] was “inactive” in each case. Also, the Potency in experiment [20] was 13.3 µM (active).

Turning to `CCC(=O)c1c(O)cc(O)cc1O`, the outcome in [1], in [2], in experiment [3], in experiment [4], in experiment [5] and in [6] was inactive. Also, the compound was called inactive in experiment [7], in experiment [8], in experiment [9], in [11], in experiment [12] and in experiment [13]. The compound was classed as inactive in experiment [15], in experiment [17] and in [18]. Also, the Potency result in [10], in experiment [14], in [16], in experiment [19] and in experiment [20] was “inactive” throughout.

`CC(=O)O[C@H]1C[C@@H]2CC[C@@]1(C)C2(C)C`: the call in [1], in experiment [2], in experiment [3], in experiment [4], in experiment [5] and in experiment [6] was inactive. For the same compound, the compound was called inactive in experiment [7], in experiment [8], in experiment [9], in experiment [11], in experiment [12] and in [13]. In addition, the call in [15], in experiment [17] and in experiment [18] was inactive. The Potency result in [10], in experiment [14], in [16], in experiment [19] and in [20] was “inactive” in each case.

Take `O=C(O)[C@H](O)c1ccccc1`: the call in experiment [1], in experiment [2], in experiment [3], in [4], in [5] and in experiment [6] was inactive. For the same compound, the call in experiment [7], in experiment [8], in experiment [9], in experiment [11], in experiment [12] and in [13] was inactive. Besides, the compound was classed as inactive in [15], in experiment [17] and in [18]. For the same compound, the Potency result in experiment [10], in [14], in experiment [16], in experiment [19] and in experiment [20] was “inactive” in each case.

Take `C=C(C)c1cccc(C(C)(C)N=C=O)c1`: the outcome in [1], in [2], in experiment [3], in experiment [4], in [5] and in [6] was inactive. The compound was classed as inactive in experiment [7], in [8], in experiment [9], in experiment [11], in experiment [12] and in experiment [13]. Also, the result in experiment [15], in experiment [17] and in experiment [18] was inactive. The Potency entry in experiment [10], in experiment [14], in [16] and in [20] was “inactive” in each case. The Potency in experiment [19] was 7.7 µM (active).

Consider `CN1C[C@@H]2C[C@H]1CN2c1cc2c(cc1F)c(=O)c(C(=O)O)cn2C1CC1`, for which the result in experiment [1], in [2], in experiment [3], in experiment [4] and in [5] was inactive. Also, the activity, negative = cytotoxicity in [6] is 0.279% [at 19 µM]. For the same compound, the activity change, negative = inhibition in experiment [7] was 4.47% [at 19 µM]; in [16], 0.0867% [at 23.6 µM]. Also, the viability change, negative = cytotoxic in experiment [8] was 6.22% [at 15.8 µM]; in experiment [15], 5.48% [at 19 µM]; in experiment [17], -2.13% [at 19 µM]. The activation in experiment [9] is -4.01% [at 15.8 µM]; in [10] it was 12.3% [at 15.8 µM]; in experiment [20] it was -4.55% [at 19 µM]. The values for the activity change, negative = cytotoxicity in experiment [11], in experiment [12] and in [18] were 0.369% [at 15.8 µM], -0.0754% [at 19 µM] and -13.4% [at 19 µM], respectively. Further, the results for the activity, negative = inhibition in experiment [13] and in [19] were 0.455% [at 19 µM] and -6.55% [at 19 µM], respectively. The Potency result in experiment [14] was “inactive”.
